The structures appear in SMILES notation. Results filed as inconclusive are left out. A number with no mark means an inactive call. The source made the active and inactive calls. The call rests on the fitted dose curve; in most records, active means well fitted cell-killing curve with a large enough effect in the repeat runs; inconclusive means weak or mixed curves, or effect the other way; inactive means flat fitted curve, though single readings scatter.
On the % scale 0 is the no-effect control and ±100 the full control effect; potency means the concentration at half of the fitted maximal effect.

A short description of the assay: cAMP Responsive Elements (CRE) small molecule antagonists, cell-based qHTS assay: qHTS cell viability counter screen (AID 2060913). Further: nearly all actives have a fitted effect of over 40% in size. The settings on record: CRE-bla HEK293T viability, CellTiter-Glo luminescence, 5 h; series mostly up to 92.4 µM; viability change, negative = cytotoxic: at the top concentration. The procedure, abridged: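 Cytotoxicity counter screen multiplexed with the CRE-bla antagonist read: HEK293T cells in DMEM with dialyzed FBS and 25 mM HEPES were treated 3 hrs under 0.25 uM final NKH477, then viability measured by CellTiter-Glo luminescence.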
For orientation: qHTS replaces the single test concentration by a dilution series.
In the case of `CCC(C)c1nccnc1OC` (stereo not given), the “viability change, negative = cytotoxic” value is 10%.
Still for that read-out and setting: next, `OCCN1CCOCC1`: 1.87%; `C[C@@H]1CCC[C@H](C)N1`: 4.67% [at 42.5 µM]; `O=c1[nH]c(=O)n([C@H]2C[C@H](O)[C@@H](CO)O2)cc1F`: -9.84% [at 42.5 µM].
`CCc1ccc(C(=O)C(C)CN2CCCCC2)cc1` (stereo not given): the “viability change, negative = cytotoxic” value was -8.12% [at 42.5 µM].
Same read-out and setting: in the case of `COc1ccc(NC(C)=O)cc1` it was 3.3%.
On to `ON(Cc1ccccc1)Cc1ccccc1`, for which the “viability change, negative = cytotoxic” value was 5.6%.
With `CCCCCC/C=C\CCCCCCCC(=O)O`, the “viability change, negative = cytotoxic” value is 0.644%.
Regarding `CCN(CC)c1ccc(C(=C2C=CC(=[N+](CC)CC)C=C2)c2ccc(S(=O)(=O)O)cc2S(=O)(=O)[O-])cc1`, the Potency is 27.3 µM (active).
On to `Nc1cccc2c(N)cccc12`, for which the “viability change, negative = cytotoxic” value was 17.8%.
The same measure, in the same setting: in the case of `NC(=S)N/N=C/c1cccnc1` it was 2.93% [at 42.5 µM]; in that of `CC(C)C[C@H](NC(=O)[C@H](Cc1ccccc1)NC(=O)c1cnccn1)B(O)O`, 4.81% [at 42.5 µM]; in that of `C1CCCCCCCCCCC1`, 3.07% [at 18.9 µM].
On the same count and under the same terms, next, `CNC(=O)NC`: -7.64%; `ClCCl`: 6.4%.
Same read-out and setting: in the case of `C=CCCCCCC` it was -2.18%; in that of `CC(NN)c1ccccc1` (stereo not given), -0.733% [at 18.9 µM]; in that of `Cc1cc(O)c2c(O)c3c(O)cccc3cc2c1`, 2.83% [at 42.5 µM].
As for `Cc1ccc(C(C)OC(=O)C2(C)CCC(C(=O)O)C2(C)C)cc1` (stereo not given), the “viability change, negative = cytotoxic” value was 1.43% [at 42.5 µM].
On to `CCCCCCCCCCCCCCCCCCN(C)C`, for which the “viability change, negative = cytotoxic” value was 0.932% [at 42.5 µM].
Same read-out and setting: in the case of `CCCCNc1cc(C(=O)O)cc(S(N)(=O)=O)c1Oc1ccccc1` it was 1.79% [at 42.5 µM]; in that of `O=C(OCCOCCO)c1ccccc1Nc1cccc(C(F)(F)F)c1`, 1.67% [at 42.5 µM]; in that of `Cc1cc(=O)c2c(O)c3c(O)cc(=O)c4c3c3c(cc(O)c1c23)C(C)(C)C=4O`, -18.2% [at 18.9 µM].
Regarding `CC(C)Cc1ccccc1`, the Potency result is “inactive”.
Regarding `CC(=O)Nc1ccn(C2COC(COC(=O)c3ccccc3)O2)c(=O)n1` (stereo not given), the “viability change, negative = cytotoxic” value was 0.85% [at 42.5 µM].
With `CO/N=C1\CN(c2nc3c(cc2F)c(=O)c(C(=O)O)cn3C2CC2)CC1CN` (stereo not given), the “viability change, negative = cytotoxic” value was -0.36% [at 42.5 µM].
`CCCCCCCCCCCBr`: the “viability change, negative = cytotoxic” value was 4.23% [at 42.5 µM].
As for `[Cu+]`, the “viability change, negative = cytotoxic” value was -5.67%.
Turning to `Cc1ccc(N)c(S(=O)(=O)O)c1`, the Potency entry was “inactive”.
`Nc1ccc(C(=O)Oc2ccccc2)c(O)c1`: the “viability change, negative = cytotoxic” value is -4.47% [at 42.5 µM].
Consider `CC/C=C/CCO`, for which the “viability change, negative = cytotoxic” value is 2.11%.
With `NC(=O)C1CO1` (stereo not given), the “viability change, negative = cytotoxic” value is -1.54%.
For the compound `CC(C)c1nc(CN(C)C(=O)N[C@H](C(=O)N[C@@H](Cc2ccccc2)C[C@H](O)[C@H](Cc2ccccc2)NC(=O)OCc2cncs2)C(C)C)cs1`, the “viability change, negative = cytotoxic” value was -2.26% [at 42.5 µM].
For `O=C(NCN1CCOCC1)c1cnccn1`, the “viability change, negative = cytotoxic” value is 0.0803% [at 42.5 µM].
Consider `CC(=O)CC(C)(C)O`, for which the Potency result is “inactive”.
For `CCCCCCCCc1ccc(Nc2ccc(CCCCCCCC)cc2)cc1`, the “viability change, negative = cytotoxic” value is 1.05% [at 42.5 µM].
With `O=C1c2ccccc2C(=O)c2c(O)c(O)cc(O)c21`, the “viability change, negative = cytotoxic” value was -13.1%.
Same read-out and setting: in the case of `CCC(C)(CN(C)C)OC(=O)c1ccccc1` (stereo not given) it was -0.727% [at 42.5 µM]; in that of `CC[N+](CC)(CC)CCOc1ccc(/C=C/c2ccccc2)cc1`, -9.73% [at 42.5 µM].
As to `CCCCCC/C=C/CCCCCCCC(=O)O`, the Potency result was “inactive”.
